{
  "source": "PubChem BioAssay (NCI)",
  "note": "“And” between values parts separate entries of the source, which are not always exact repeats. Identical values can stand only once. The panel holds about 83,000 compounds, 20% with a hit somewhere; the sample as a whole holds those more often.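 Treatment: one concentration, 48 hours, 96-well format. Scoring: percent growth, with anything below 10 considered active.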 A number with no mark means an inactive call. The source made the active and inactive calls.",
  "data": [
    {"test_system": "MDA-MB-468 breast", "experiment": "NCI-60 one-dose screen, 48 h (100 = growth as untreated, 0 = no growth, -100 = all killed)", "conditions": "10 µM unless noted", "values": [
      {"compound": "O=Nc1ccc(O)c(=O)cc1", "growth": "-53.1% (active)"},
      {"compound": "COc1ccc([C@H]2[C@H](O)C(=O)N2c2cc(OC)c(OC)c(OC)c2)cc1", "growth": "8.33% (active)"},
      {"compound": "Cc1ncc(C(=O)Nc2ccc(CN3CCN(C)CC3)c(C(F)(F)F)c2)cc1C#Cc1cnc(NC2CC2)c2ncccc12", "growth": "32%"},
      {"compound": "CC1SC(=S)N(c2ccc(Cl)cc2)C1=O", "note": "(centres undefined)", "growth": "84.9% and 90.4%"}
    ]}
  ]
}
